Compound activity: PubChem BioAssay, National Center for Advancing Translational Sciences (NCATS)
DT40 TDP1 no CPT – qHTS for Inhibitors of human tyrosyl-DNA phosphodiesterase 1 (TDP1): qHTS in cells in absence of CPT; Potency, µM (top dose mostly 46.2 µM), for the others: top-dose activity change, negative = growth inhibition, usual class: inhibitors; 15% of 420,000 active; DT40 Tdp1-/- hTDP1 cells, no CPT, ATP luminescence, 48 h; note: potency is the fitted concentration of half-maximal effect; % is set by controls: 0 for no effect and ±100 for the full control effect; nearly all actives have a fitted effect of over 55% in size
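Growth kinetics read by CellTiter-Glo luminescence after ≥48 hr at 37 °C. Cells: DT40 Tdp1-/- stably carrying human TDP1, 400 per well, compound exposure in the absence of CPT (DMSO vehicle).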
DT40 TDP1 CPT – qHTS for Inhibitors of human tyrosyl-DNA phosphodiesterase 1 (TDP1): qHTS in cells in presence of CPT. chicken DT40 Tdp1-/-;hTDP1 cells + 20 nM CPT, ATP luminescence, 48 h. Potency, µM (doses to about 46.2 µM), without a hit: top-dose activity change, negative = growth inhibition, most hits filed as inhibitors. 12% of 420,000 active. AID 686979, 2013; note: potency is the fitted concentration of half-maximal effect; % is set by controls: 0 for no effect and ±100 for the full control effect; nearly all actives have a fitted effect of over 55% in size
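Cell growth measured by CellTiter-Glo luminescence after a minimum 48 h, 37 C compound exposure with 20 nM CPT in Tdp1-knockout DT40 cells stably expressing hTDP1, seeded 400/well; qHTS titration format.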
IL-1B inflam inh – qHTS for Inhibitors of Inflammasome Signaling: IL-1-beta AlphaLISA Primary Screen; THP-1 LPS/ATP IL-1B secretion, AlphaLISA, 16 h; active compounds read low; activity change, % at 57.5 µM; 4.7% of 360,000 active; AID 743279, 2014; in the data active = activity change below about -50%; inconclusive = mostly about -30% to -49%; note: % is set by controls: 0 for no effect and ±100 for the full control effect
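Secreted IL-1B measured by AlphaLISA bead assay after 16 h compound exposure of THP-1 cells; compounds (final up to 57.5 uM) added 1 h before LPS (250 ng/mL) and ATP (1.25 mM) stimulation; lower signal means less secretion.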
HepG2 tox – qHTS for Inhibitors of TGF-b: Cytotox Counterscreen; HepG2 CAGA-GFP viability, ATP luminescence, 18 h; Potency, µM (titrated, usually from 46.1 µM), without a hit: at the highest dose activity change, negative = cytotoxicity, hits mostly cytotoxic; 0.76% of 410,000 active; note: potency is the fitted concentration of half-maximal effect
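HepG2 CAGA-GFP cells (1000/well, DMEM with 1% FBS) received compound, then TGF-beta at 500 pg/mL final, and were incubated 18 hours at 37 degrees C. Viability was read by CellTiter-Glo luminescence. Media-only wells were set as complete cell-killing and DMSO as no toxicity.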
TGFb SMAD3 inh – qHTS for Inhibitors of TGF-b. 1.2% of 410,000 active. AID 588855, 2011. Potency, µM (series often up to 46.1 µM), without a hit: at the highest dose activity, negative = inhibition, actives largely listed as inhibitors. HepG2 CAGA-GFP TGF-b/SMAD3 reporter, GFP fluorescence, 18 h; TGF-beta stimulated, 500 pg/mL final; note: potency is the fitted concentration of half-maximal effect; % is set by controls: 0 for no effect and ±100 for the full control effect; nearly all actives have a fitted effect of over 65% in size
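Cell-based qHTS in HEPG2 carrying a CAGA-GFP Smad reporter; compounds added before 500 pg/mL final TGF-beta, 18 h incubation at 37 degrees C, GFP fluorescence quantified per cell by imaging cytometry.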
TDP1 inh – qHTS Assay for Inhibitors of Tyrosyl-DNA Phosphodiesterase (TDP1). Tyrosyl-DNA phosphodiesterase 1 (Homo sapiens), Q9NUW8. recombinant TDP1, AlphaScreen DNA substrate cleavage. Potency, µM (series often up to 130 µM), without a hit: top-dose activity change, negative = inhibition, usual class: inhibitors. 0.28% of 350,000 active. AID 485290, 2010; note: potency is the fitted concentration of half-maximal effect; % is set by controls: 0 for no effect and ±100 for the full control effect; nearly all actives have a fitted effect of over 40% in size
Target sequence (Q9NUW8 whole entry, looked up): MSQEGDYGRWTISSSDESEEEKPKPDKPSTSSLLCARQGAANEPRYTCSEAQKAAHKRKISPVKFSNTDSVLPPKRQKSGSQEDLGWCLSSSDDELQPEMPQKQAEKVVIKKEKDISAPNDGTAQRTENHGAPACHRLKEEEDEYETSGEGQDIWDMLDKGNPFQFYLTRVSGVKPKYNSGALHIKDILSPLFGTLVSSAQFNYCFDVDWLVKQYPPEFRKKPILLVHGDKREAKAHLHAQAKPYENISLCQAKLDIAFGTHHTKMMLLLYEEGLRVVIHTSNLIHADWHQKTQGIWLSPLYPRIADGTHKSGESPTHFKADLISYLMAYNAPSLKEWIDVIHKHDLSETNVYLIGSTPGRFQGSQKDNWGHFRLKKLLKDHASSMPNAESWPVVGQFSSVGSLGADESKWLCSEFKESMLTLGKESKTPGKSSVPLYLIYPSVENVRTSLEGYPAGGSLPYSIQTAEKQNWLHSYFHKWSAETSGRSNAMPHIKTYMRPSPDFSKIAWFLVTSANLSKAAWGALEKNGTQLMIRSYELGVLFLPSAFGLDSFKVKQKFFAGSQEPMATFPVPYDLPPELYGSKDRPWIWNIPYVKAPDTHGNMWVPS
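Enzyme-compound mixtures sat 15 min at room temperature, followed by a 5 min reaction with 15 nM final substrate and 10 min with AlphaScreen beads. Recombinant human Tdp1 was used at 1 nM final.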
Active calls of the source: *; u = inconclusive; x = not tested or not shown. Rows were chosen to be rich in hits. Some 18% of all compounds tested hit in one or more screens of this group. Unless noted, calls come from the whole dose curve; as a rule, active = well fitted curve in the direction sought with a large enough effect; inconclusive = small, poorly fitted or top-dose-only effect, or another doubt; inactive = no such curve, though single readings can be large; an effect the other way counts as inactive or inconclusive.

SMILES	DT40 TDP1 no CPT	DT40 TDP1 CPT	IL-1B inflam inh	HepG2 tox	TGFb SMAD3 inh	TDP1 inh
Cc1cn([C@H]2C[C@H](O)[C@@H](/C=C/C(=O)N3CCN(Cc4ccc(F)cc4)CC3)O2)c(=O)[nH]c1=O	7%	-1%	-12	6%	-16%	x
O=C1C=CC(O)C2(CO)OC12 (configuration not stated)	5.8µM*	16µM*	-90*	-99%	u	x
O=C(Nc1ccc(Cl)cc1)N1CCN(c2ccc3nnc(-c4ccc(F)cc4)n3n2)CC1	21µM*	u	0	-27%	14µM*	5%
CCOc1ccc(NC(=O)CSc2nnc3scc(-c4ccc(Cl)cc4)n23)cc1	u	-29%	x	0%	3%	x
COc1ccccc1/C=C/C(=O)NC(=S)Nc1ccc(S(=O)(=O)N(C)c2ccccc2)cc1	23µM*	u	-3	-4%	4%	-7%
CCOCCOC(=O)c1[nH]c2c(c1C)C(=O)CC(c1ccccc1)C2 (configuration not stated)	0.92µM*	1.5µM*	65	-23%	u	x
COc1ccc(CC(=O)Nc2cc(Cl)ccc2C(=O)O)cc1	12%	-10%	29	-21%	-3%	-5%
COc1ccc(CNC(=O)C/C(C)=N/NC(=O)COc2ccccc2)cc1	14%	16%	16	3%	1%	5%
c1ccc(CNc2ncnc3c2cnn3Cc2ccccc2)cc1	13µM*	13µM*	-17	-36%	-10%	-1%
CC(C)CCOc1ccc(CC(=O)NO)cc1	u	u	x	-22%	7%	x
O=S1(=O)N=C(Oc2cccc(Cl)c2)c2ccccc21	x	x	x	x	x	0%
Cc1ccc(NCC(=O)Nc2cccc(F)c2)cc1S(=O)(=O)N1CCCCCC1	16µM*	u	-75*	-21%	u	2%
COc1cccc(OC)c1C(=O)NCCc1ccccc1	-3%	-3%	25	-9%	-1%	x
COc1ccc(CNC(=O)c2cnn(-c3ccccc3)c2-n2cccc2)cc1OC	18µM*	u	x	-27%	u	3%
N#CCCN(Cc1ccccc1)C(C(=O)NC1CCCCC1)c1ccnc2ccccc12 (configuration not stated)	u	u	u	-13%	u	x
CCCN(CCC)S(=O)(=O)c1ccc(C(=O)Nc2cccc(-c3nc4ccccc4[nH]3)c2)cc1	4.6µM*	4.6µM*	x	-5%	-24%	8%
O=c1c2ccccc2nc2n1C(CSCc1ccc(Cl)cc1)CS2 (configuration not stated)	16µM*	10µM*	-12	-3%	u	-3%
CC(C)NC(=O)CSCc1c(Cl)cccc1Cl	15µM*	u	-8	-23%	4%	-2%
COc1ccc(/C=C/C(=O)OCC(=O)NCCC2=CCCCC2)cc1S(=O)(=O)N1CCOCC1	-19%	-29%	-6	-14%	u	5%
Cc1ccc(N2CCN(Cc3ccccc3)CC2=O)c(C)c1	-29%	-28%	49	-1%	-11%	x
O=C(COC(=O)c1cccnc1Cl)Nc1cc(S(=O)(=O)N2CCCCCC2)ccc1Cl	-20%	-5%	-3	5%	1%	0%
COc1ccc(-c2cc(-c3ccccc3)c(C#N)c(S(C)=O)n2)cc1 (configuration not stated)	3.3µM*	3.3µM*	-96*	-27%	-19%	6%
COc1ccc(C2NC(=S)N3C(c4ccc(OC)cc4)NC(=S)N23)cc1 (configuration not stated)	16µM*	u	0	15%	0%	9%
CCc1[nH]nc2c1C(C(C)C)C(C#N)=C(N)O2 (configuration not stated)	u	u	-84*	-26%	u	-2%
COc1cc(Nc2ncnc3onc(-c4ccc(Cl)cc4)c23)cc(OC)c1	21µM*	u	x	-20%	1%	1%
SMILES	DT40 TDP1 no CPT	DT40 TDP1 CPT	IL-1B inflam inh	HepG2 tox	TGFb SMAD3 inh	TDP1 inh
CNC(=O)c1c(NC(=O)Cc2coc3ccc(C)cc23)sc2c1CCCC2	18µM*	u	x	-23%	1%	-1%
COc1ccc(CCNC(=O)CCCCCn2c(=O)[nH]c3cc(OC)c(OC)cc3c2=O)cc1OC	u	-18%	x	-14%	-20%	3%
Cc1ccc(-c2nn3c(C)nnc3s2)cc1NC(=O)c1ccc(-c2ccc(Cl)cc2Cl)o1	6.5µM*	7.3µM*	21	-55%	u	x
NC(=O)C1C(c2ccccc2)=C1c1ccccc1	-8%	-24%	8	-4%	10%	6%
Cn1c2c(c3ccccc31)CCN1CCC[C@]21c1ccccc1	u	u	-6	-76%	-23%	x
CCCCCc1c(-c2ccccc2OC)ncn1CCc1ccccc1OC	5.2µM*	5.2µM*	-95*	x	x	x
Cc1cccc(C)c1NC(=O)COC(=O)c1c2c(nc3ccccc13)/C(=C\c1ccc3c(c1)OCO3)CCC2	18µM*	u	13	1%	-17%	-2%
O=C(C=Cc1ccccc1)c1cccs1	16µM*	18µM*	-20	-63%	11µM*	x
O=C(CSc1nc(-c2cccs2)cc(C(F)(F)F)n1)Nc1ccccc1Cl	18µM*	u	x	8%	-16%	5%
CC(C)(C)Nc1oc(-c2ccccc2)nc1-c1ccccc1F	x	x	x	x	x	8%
CCNC(=O)C1(C)CCN(C(=O)c2cccc(Cl)c2)C1 (configuration not stated)	-5%	-18%	-11	-7%	1%	x
CCNc1nc(NCC)n2c(SCC(=O)Nc3ccc(CC)cc3)nnc2n1	u	21µM*	-1	1%	2%	-7%
O=c1oc(-c2ccccc2)nc2c1C1(CCCCC1)Cc1ccccc1-2	-13%	-3%	-5	-4%	5%	-2%
